Screens deposited in PubChem by National Center for Advancing Translational Sciences (NCATS).
NPR1 antag = blocks ANP-stimulated signaling of human Npr1 receptor; P16066; HEK293 hNpr1 GloSensor cGMP, ANP-stimulated luminescence; Potency, µM (top dose mostly 46.3 µM), inactives show at the top dose activity change, negative = inhibition, hits mostly inhibitors; 1.6% of 76,000 active; AID 1347048; note: % is set by controls: 0 for no effect and ±100 for the full control effect; nearly all actives have a fitted effect of over 60% in size
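HEK293 cells stably expressing human Npr1 and cGMP GloSensor pGS-40F, loaded 2 h with 2% GloSensor reagent, given compound 30 min at room temperature. Luminescence read before and 20 min after 0.1 nM hNppA.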
GPT2 inh = blocks human glutamate pyruvate transaminase 2; 0.25% of 100,000 active; Recombinant GPT2, coupled pyruvate oxidase/HRP Amplex Red fluorescence; Q8TD30; Potency, µM (top dose mostly 57.7 µM), without a hit: at the top dose activity change, negative = inhibition, actives largely listed as inhibitors; active = well fitted inhibition curve with a large enough effect; inconclusive = small, poorly fitted or top-dose-only effect; note: % is set by controls: 0 for no effect and ±100 for the full control effect; nearly all actives have a fitted effect of over 60% in size
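GPT2 10ng/uL, a-KG 250uM, L-Ala 2mM, HEPES pH7.5 + 0.0001% Tween; 30 min RT. Then Amplex mix (PO/HRP/ThPP), 30 min RT dark, fluorescence. AOA 50uM used as positive control.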
Npr1 antag conf = confirmation of human Npr1 natriuretic peptide receptor antagonists. 76% of 1,400 active. HEK293 hNpr1 cGMP GloSensor luminescence, ANP-stimulated. shares compounds with NPR1 antag. Potency, µM (doses to about 57.6 µM), inactives show at the top dose activity change, negative = inhibition, usual class: inhibitors. AID 1347044; note: nearly all actives have a fitted effect of over 70% in size
Npr2 selectivity = antagonizes human Npr2, subtype selectivity check; HEK293 hNpr2 GloSensor cGMP luminescence, CNP-stimulated; 67% of 1,400 active; Potency, µM (doses to about 57.6 µM), for inactives: at the top dose activity change, negative = inhibition, usual class: inhibitors; AID 1347046; shares compounds with NPR1 antag; note: nearly all actives have a fitted effect of over 70% in size
Target sequence (P20594 whole entry, looked up): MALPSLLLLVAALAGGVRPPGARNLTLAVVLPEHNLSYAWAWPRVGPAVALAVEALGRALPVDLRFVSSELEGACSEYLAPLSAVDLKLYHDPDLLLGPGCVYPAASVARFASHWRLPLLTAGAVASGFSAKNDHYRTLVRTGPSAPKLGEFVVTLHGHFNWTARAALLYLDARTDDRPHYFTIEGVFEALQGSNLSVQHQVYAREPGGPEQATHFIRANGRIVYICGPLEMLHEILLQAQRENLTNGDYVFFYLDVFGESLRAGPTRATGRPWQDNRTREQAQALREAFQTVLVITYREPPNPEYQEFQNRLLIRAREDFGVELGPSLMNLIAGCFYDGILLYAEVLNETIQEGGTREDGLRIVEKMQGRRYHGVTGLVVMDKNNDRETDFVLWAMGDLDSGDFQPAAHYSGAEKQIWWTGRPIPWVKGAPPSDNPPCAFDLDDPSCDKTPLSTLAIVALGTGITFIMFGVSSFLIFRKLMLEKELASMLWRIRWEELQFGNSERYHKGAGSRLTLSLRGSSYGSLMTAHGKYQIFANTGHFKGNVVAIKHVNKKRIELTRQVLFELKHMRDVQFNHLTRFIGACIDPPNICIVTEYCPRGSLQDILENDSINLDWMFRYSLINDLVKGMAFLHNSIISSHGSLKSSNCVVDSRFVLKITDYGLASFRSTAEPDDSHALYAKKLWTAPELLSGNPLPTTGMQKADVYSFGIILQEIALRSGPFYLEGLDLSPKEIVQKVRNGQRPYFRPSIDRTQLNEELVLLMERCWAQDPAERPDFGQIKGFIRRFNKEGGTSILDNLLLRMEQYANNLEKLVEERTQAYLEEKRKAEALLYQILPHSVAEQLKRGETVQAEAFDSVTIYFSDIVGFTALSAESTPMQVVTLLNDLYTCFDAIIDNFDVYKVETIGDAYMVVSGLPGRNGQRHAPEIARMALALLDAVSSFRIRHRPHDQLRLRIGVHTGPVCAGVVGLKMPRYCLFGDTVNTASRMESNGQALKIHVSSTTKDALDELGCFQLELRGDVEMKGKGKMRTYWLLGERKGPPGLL
FLuc inh counter = FLuc enzyme inhibition, Npr1 counter-screen | shares compounds with NPR1 antag | purified FLuc enzyme, luminescence, Km substrate | Potency, µM (series often up to 57.6 µM), without a hit: at the top dose activity change, negative = inhibition, actives largely listed as inhibitors | 0.7% of 1,400 active; active = well fitted inhibition curve with a large enough effect; inconclusive = small, poorly fitted or top-dose-only effect; note: 0% is about no effect
GloSensor ctrl = counter-screen for Npr1 antagonists: GloSensor control cell line; shares compounds with NPR1 antag; HEK293 GloSensor cGMP, SNP-stimulated, luminescence; Potency, µM (highest dose often 57.6 µM), without a hit: at the top dose activity change, negative = inhibition, actives largely listed as inhibitors; 69% of 1,400 active; note: % is set by controls: 0 for no effect and ±100 for the full control effect; nearly all actives have a fitted effect of over 70% in size
Starred values were filed as active, the others as inactive; i = inactive; u = inconclusive; x = not tested or not shown; [ ] = another dose, or the depositor's remark. Shown is part of a subset that was picked to be rich in hits. Unless noted, calls come from the whole dose curve. Potency is the fitted concentration of half-maximal effect.

SMILES	NPR1 antag	GPT2 inh	Npr1 antag conf	Npr2 selectivity	FLuc inh counter	GloSensor ctrl
COc1cccc(CCC(=O)N2CCC(Cc3nc(-c4cccc(OC)c4)no3)CC2)c1	15.8µM*	4.0%	21.7µM*	21.7µM*	0.6%	17.2µM*
CCCN1CCC2(CCN(C(C)=O)CC2)Oc2ccccc21	16.3%[70.6 µM]	4.9%[88.5 µM]	x	x	x	x
Cc1ccccc1CN1CCc2nc(C(=O)NCCOc3ccccc3)oc2CC1	-25.0%[70.6 µM]	-13.7%[88.5 µM]	x	x	x	x
CCOc1ccc(CC(=O)N2CCC(Cc3nc(-c4ccccc4)no3)CC2)cc1	15.8µM*	i	13.7µM*	17.2µM*	9.1%	12.2µM*
CC(C)CCN1CCOc2cc(C(=O)Nc3ccc4cn[nH]c4c3)ccc2C1	-24.2%[70.6 µM]	1.6%[88.5 µM]	x	x	x	x
COc1ccc(-c2noc(CC3CCN(C(=O)CCc4ccccc4)CC3)n2)cc1	12.6µM*	i	19.3µM*	21.7µM*	-0.4%	17.2µM*
CCn1cc(S(=O)(=O)N2CCC3(CC2)CC(OCC2CC2)CCO3)cn1 (stereo not drawn)	-6.8%	i	x	x	x	x
C[C@@]12C(=O)N(CC3CC3)c3ccccc3[C@@H]1[C@@H](C(N)=O)CN2C(=O)Nc1ccc2c(c1)OCO2	x	i	x	x	x	x
CC1(COc2ccccc2)COc2ccc(C(=O)N3CCOCC3c3ccncc3)cc2N1 (stereo not drawn)	-24.8%	-11.0%	u	u	4.2%	u
COc1ccccc1-c1[nH]nc2ncc(C(=O)NCC3CC3)nc12	u	i	u	25µM*	-0.4%[86.2 µM]	3.2%[86.2 µM]
CC1=C(C(=O)OC(C)C)C(c2ccc([N+](=O)[O-])cc2)N2C(CC(=O)N3CCCC3)=CSC2=N1 (stereo not drawn)	u	i	x	x	x	x
COC(=O)C1=C(C)N=C2SC=C(CC(=O)N3CCCC3)N2C1c1cccc(OC)c1 (stereo not drawn)	u	i	x	x	x	x
Cc1[nH]nc(CCC(=O)N2CCC3(CCCN(CC(C)(C)C)C3)C2)c1C (stereo not drawn)	2.8%	-31.2%	x	x	x	x
Cc1nn2c(c1-c1ccccc1Oc1ccccc1)N(C(=O)Cc1ccc(O)cc1)CCC2	20µM*	4.1%[88.5 µM]	35.3µM*	28µM*	0.7%[86.2 µM]	u
O=C1COc2ccc(NCCc3ccccn3)nc2CN1Cc1ccc(C(F)(F)F)cc1	u	-6.9%	u	u	2.3%	u
Cc1ccc(C(=O)N[C@H]2CO[C@H]3[C@@H]2OC[C@@H]3n2nnnc2Oc2ccccc2)cc1	8.91µM*	-5.3%[88.5 µM]	11.1µM*	15.7µM*	1.3%[86.2 µM]	9.94µM*
CN(C)c1cccc(C(=O)N2CCNc3cnc(Nc4cccc(C(F)(F)F)c4)nc3C2)c1	15.8µM*	0.8%	21.7µM*	24.3µM*	-5.8%	19.3µM*
O=C(Oc1ccccc1)N1CCC(Oc2cnc3c(ccn3-c3cncnc3)c2)CC1	35.5µM*	i	39.6µM*	39.6µM*	4.5%[86.2 µM]	39.6µM*
O=C(Nc1cccc(Cl)c1)c1nc2sccn2c1-c1cccnc1	x	-5.7%	x	x	x	x
O=C(c1cccc2[nH]ccc12)N1CCCC(n2cc(-c3nc(C4CC4)no3)nn2)C1 (stereo not drawn)	11.2µM*	i	27.3µM*	u	-0.8%	u
O=C(c1cccnc1)N1CCC(n2cc(-c3nc(-c4ccccc4)no3)nn2)CC1	-4.6%	-5.7%	x	x	x	x
c1ccc(Oc2cc3c(cn2)NCCN(Cc2ccc4[nH]ccc4c2)C3)cc1	u	-2.5%[88.5 µM]	x	x	x	x
COc1cccc(CN2CCC3(CC2)CC(Cc2nc(C)no2)CCO3)n1 (stereo not drawn)	1.3%	i	x	x	x	x
CCCc1cc(CNC(=O)c2ccc(N3CCCN(CCC)CC3)nc2)on1	-19.9%	2.2%	x	x	x	x
O=C(C1CCCCN1Cc1ccc(-c2cccs2)cc1)N1CCN(c2ncccn2)CC1 (stereo not drawn)	x	i	x	x	x	x
SMILES	NPR1 antag	GPT2 inh	Npr1 antag conf	Npr2 selectivity	FLuc inh counter	GloSensor ctrl
CC(C)N1CC2(CCN(C(=O)C3CC3)CC2)C1c1ccccc1 (stereo not drawn)	x	i	x	x	x	x
O=C1COc2ccc(Nc3cccnc3)nc2CN1Cc1ccc(C(F)(F)F)cc1	-24.0%[70.6 µM]	-1.9%[88.5 µM]	x	x	x	x
CN(C)c1cccc(Oc2nnnn2[C@H]2CO[C@H]3[C@@H]2OC[C@@H]3NC(=O)NCc2ccccc2)c1	2.7%	-4.2%	x	x	x	x
COc1ccc(C(=O)N2CCC3(CC2)NC(=O)N(c2cccc(Cl)c2)N3)cc1	0.0%	-31.7%	x	x	x	x
CC1CCN(C(=O)c2cc3c(s2)CCN(C(=O)c2ccc(Cl)cc2)C3)CC1	-14.4%	-13.9%	x	x	x	x
COc1ccc(CC(=O)N2CCC(Cc3nc(-c4ccc(F)cc4)no3)CC2)cc1	5.62µM*	3.7%	7.69µM*	6.85µM*	-1.6%	6.11µM*
COc1ccc(-c2nccn3cc(C(=O)NCCc4cccnc4)nc23)cc1	-0.2%	3.6%	x	x	x	x
O=C(C1CC1)N1CCCC(N2CCN(c3cccc(C(F)(F)F)c3)CC2)C1 (stereo not drawn)	6.8%	i	x	x	x	x
O=C(NCC(F)(F)F)c1cc(C2CC2)nc2c1c(C1CCCN1)nn2-c1ccccc1 (stereo not drawn)	x	i	x	x	x	x
c1cncc(COc2cc3c(cn2)NCCN(Cc2ccc4[nH]ccc4c2)C3)c1	8.91µM*	i	19.8µM*	22.2µM*	1.3%[86.2 µM]	19.8µM*
Fc1ccc(-c2cc(-c3cn[nH]c3)c3cncn3c2)cc1	-15.2%[70.6 µM]	-18.8%[88.5 µM]	x	x	x	x
COc1ccc(CCC(=O)N2CCC(Cc3nc(-c4ccc(F)cc4)no3)CC2)cc1	5.62µM*	i	4.32µM*	10.9µM*	0.4%	10.9µM*
CCC1=C(C(=O)OC)C(c2ccccc2F)N2C(CC(=O)N3CCC(C)CC3)=CSC2=N1 (stereo not drawn)	-28.9%	i	x	x	x	x
Cc1nn2c(c1-c1ccccc1Oc1ccccc1)N(C(=O)C1CCC1)CCC2	-5.5%[70.6 µM]	-11.0%[88.5 µM]	x	x	x	x
CC(C)c1noc(-c2cn(C3CCCN(C(=O)c4cccc5[nH]ccc45)C3)nn2)n1 (stereo not drawn)	12.6µM*	i	27.3µM*	u	-17.6%	21.7µM*
Cc1nn2c(c1-c1ccccc1Oc1ccccc1)N(C(=O)Cc1cccc(F)c1)CCC2	u	u	u	u	1.4%	-23.1%
Cc1cnc(C2CC2)n1C1CCCN(C(=O)C2CC2)C1 (stereo not drawn)	-6.3%	-22.7%	x	x	x	x
O=C(NCc1ccccc1)c1cc2c(s1)CCN(C(=O)c1ccccc1)C2	-1.1%	-10.6%	x	x	x	x
CCCc1nc(NCc2nc(Cc3cccs3)no2)c2cnn(C)c2n1	12.6µM*	0.6%	21.7µM*	21.7µM*	5.3%	21.7µM*
O=C(c1coc(CN2CCOCC2)c1)N1CCC2(CC1)[C@H](O)C[C@@H]2O	-0.8%	-1.8%	x	x	x	x
